Data taken from PubChem BioAssay (NCI).
The panel holds about 83,000 compounds, 20% with a hit somewhere; the sample as a whole holds those more often.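 Each cell line was grown in a 96-well plate and treated with one concentration of compound for 48 hours. Values below 10 were considered active.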 Values without a mark were called inactive. Active and inactive are the calls of the source.

The compounds below were run on UACC-62 melanoma (assay: NCI-60 one-dose screen, 48 h (100 = growth as untreated, 0 = no growth, -100 = all killed)). Conditions: 10 µM unless noted.
Experimental: Growth inhibition of the UACC-62 human tumor cell line is measured as a screen for anti-cancer activity. Cells are grown in 96 well plates and exposed to the test compound for 48 hours. Compounds are tested at a single concentration, which is 10^-5 M for most compounds. The reported endpoint is percent growth (GI% or GIPRCNT), where numbers from 0 - 100% represent growth inhibition, and numbers from -100% - 0 represent cell death. For example, a value of 40 represents 60% growth inhibition. A value of 0 means no net growth occurred over the course of the experiment. A value of -40 indicates 40% of cells at the beginning of the experiment died by the end of the experiment. A value of -100 means all cells are dead at the end of the experiment.
NCI-60 Human Tumor Cell Lines Screen was performed using the standard one-dose NCI protocol, which is described in more detail at https://dtp.cancer.gov/discovery_development/nci-60/default.htm.
Compounds with GIPRCNT values below 10 were considered active. Activity score was based on GIPRCNT using the following formula: […]
Score is 0 for GIPRCNT values of 100 or above, 50 for GIPRCNT values of 0, and 100 for GIPRCNT values of -100.

Compound | growth
c1cnc2c(c1)ccc1ncccc12 | 94.6%
O=C(O)c1nn(Cc2ccc(Cl)cc2)c2ccccc12 | 102%
CC12CC[C@H](O)C=C1/C(=N/O)CC1C2CCC2(C)C1CC[C@@H]2O (stereo not given in full) | 94.3%
O=C(O)C1(Br)CC12c1ccccc1-c1ccccc12 (stereo not given) | 103%
C[CH2][Pb]([CH2]C)([CH2]C)[O]C(=O)c1ccc(N)cc1 | 73.4%
CCC(C)/C=C(C)/C=C/C(=O)c1c(O)c(-c2ccc(O)cc2)c[nH]c1=O (stereo not given) | 48.8%
CN=C(NN)NN | 116%
C[C@]12CC[C@H]3[C@@H](C[C@@H]4N=C(c5ccc(O)cc5)S[C@@]45C[C@H](O)CC[C@]35C)[C@@H]1CC[C@@H]2O | 28.7%
CNC(=O)Oc1ccccc1-c1ccccc1 | 102%
O=C1C(Cc2ccccc2)N=C(c2cccc(O)c2)c2ccc(Cl)cc2N1CC1CC1 (stereo not given) | 94.1% [30 µM]
CCOC(=O)C1(c2ccccc2)CCN(CC(=O)c2ccc(NC(C)=O)cc2)CC1 | 94%
ClCCN(CCCl)c1ccc(C=NCCc2c[nH]c3ccccc23)cc1 | 56.9%
Nc1ccc(N)c2c1Oc1ccccc1O2 | 98.6%
Nc1cccc(CC(=O)Nc2ccc(S(=O)(=O)F)cc2)c1 | 90.5%
CC(=O)O[C@@H]1C2=C(C)C3(CC3)[C@@](C)(O)C(=O)C2=C[C@@]1(C)CO | -69.8% (active)
O=CC(Br)C(Br)c1ccccc1 (stereo not given) | 87.4%
COC(C)(C)CCC[C@H](C)C/C=C/C(C)=C/C(=O)OC(C)C | 96.6%
N#CCN1C(=O)C(Cc2ccccc2)N=C(c2cccc(O)c2)c2ccc(Cl)cc21 (stereo not given) | 103% [30 µM]
Cc1cccc(N(C)c2cccc3c2C(=O)[Se]C3)c1C | 64.6%
Nc1c(Br)cc([N+](=O)[O-])cc1[N+](=O)[O-] | 101%

Compound | growth
CC(C)(C)NCC(O)c1ccccc1Cl (stereo not given) | 24%
COc1cc(NCCCCCN=C(N)N)c2ncccc2c1 | 89.3%
CC(C)(C)N(Cc1ccccc1)N=O | 103%
O=C1C=CC(=O)C2C1C1(Cl)C(Cl)=C(Cl)C2(Cl)C1(Cl)Cl (stereo not given) | 46.1%
CC(/C=N/N=C(N)N)=N/N=C(N)N | 93.6%
NC(=O)NC(=O)CI | 86.7%
CCOC(=O)/C(C#N)=C/c1ccc(N(CCCl)CCCl)cc1 | 66.5%
CC1COC(=O)C1 (stereo not given) | 106%
N#C[Se]CCCNS(=O)(=O)C1CC2C=CC1C2 (stereo not given) | -54.1% (active)
CCOC(=O)c1cnc(SCc2ccc(Cl)c(Cl)c2)nc1N1CC1 | 51.1%
CC(=O)O[C@H]1CCC2(C)C(=CCC3C2CCC2(C)/C(=N/OC(=O)c4ccc(N(CCCl)CCCl)cc4)CCC32)C1 (stereo not given in full) | 68.4%
O=C(Nc1ccc(S(=O)(=O)F)cc1)Oc1ccccc1 | 97.5%
CCCCCCCCCCOc1ccc(C(=O)Oc2ccc(CSP3(=O)OCC4OC(n5ccc(=O)[nH]c5=O)C(F)C4OP(=O)(O)OCC4OC(n5cnc6c(N)ncnc65)C(F)C4O3)cc2)cc1 (stereo not given) | 111%
COC(=O)C[Se]C(=O)c1ccccc1OC(C)=O | 77.8%
CN(Cc1cccnc1)N=O | 98.3%
CNC(=O)Oc1ccccc1 | 102%
C[C@]12CC[C@@H]3C4=C(CC[C@H]3[C@@H]1CC[C@@H]2O)CC(=O)CC4 | 83.3%
COC1=CC(=O)OC(CCc2ccc3c(c2)OCO3)C1 (stereo not given) | 107%
C/C(=C\c1cc(C(F)(F)F)n(-c2ccc(N)cc2)n1)[C@@H]1C[C@@H]2O[C@]2(C)CCC[C@H](C)[C@H](O)[C@@H](C)C(=O)C(C)(C)[C@@H](O)CC(=O)O1 | 26.8%
Nc1cccc2c1Oc1ccccc1O2 | 88.1%
